Reference: PubChem BioAssay (EPA / NIEHS)
Records with an inconclusive call do not appear. Active and inactive are the calls of the source. How the source made its calls: active means hit-call score of the fitted dose curve at least 0.9, where 1 is the maximum; inconclusive means response in the unintended direction; inactive means score below 0.9.

Columns and labels:
[1] = target: human Adrenergic, Beta 1 Receptor (Adrb1), ADRB1 (gene 153) (UniProt P08588); test: NVS_GPCR_hAdrb1: NovaScreen (NVS) G Protein-Coupled Receptor Assay for human Adrenergic, Beta 1 Receptor (Adrb1) (AID 2283258)
Chain of human Adrenergic, Beta 1 Receptor (Adrb1), ADRB1 (gene 153) (P08588 whole entry, looked up): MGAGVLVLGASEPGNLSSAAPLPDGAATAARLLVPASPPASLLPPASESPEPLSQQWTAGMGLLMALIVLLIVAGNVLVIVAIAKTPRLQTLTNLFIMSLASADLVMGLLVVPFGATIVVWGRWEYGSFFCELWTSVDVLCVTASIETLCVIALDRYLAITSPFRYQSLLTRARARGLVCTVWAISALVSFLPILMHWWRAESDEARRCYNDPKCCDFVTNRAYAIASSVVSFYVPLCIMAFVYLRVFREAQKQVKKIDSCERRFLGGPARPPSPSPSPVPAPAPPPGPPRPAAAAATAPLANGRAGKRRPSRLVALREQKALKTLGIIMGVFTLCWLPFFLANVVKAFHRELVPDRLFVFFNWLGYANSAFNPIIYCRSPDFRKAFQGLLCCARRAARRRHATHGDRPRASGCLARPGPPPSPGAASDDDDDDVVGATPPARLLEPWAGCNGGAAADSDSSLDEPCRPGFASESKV
Summary of the method: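 Cell-free radioligand displacement on receptor from human neuroepithelioma cells; 2 h after dosing, filter-based scintillation counting. Primary screen in duplicate at 25 uM, actives retested in concentration series; loss of signal vs DMSO baseline.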

[2] = target: D(1A) dopamine receptor (Homo sapiens) (UniProt P21728); test: NVS_GPCR_hDRD1: NovaScreen (NVS) G Protein-Coupled Receptor Assay for human Dopamine Receptor D1 (DRD1) (AID 2283269)
Chain of D(1A) dopamine receptor (Homo sapiens) (P21728 whole entry, looked up): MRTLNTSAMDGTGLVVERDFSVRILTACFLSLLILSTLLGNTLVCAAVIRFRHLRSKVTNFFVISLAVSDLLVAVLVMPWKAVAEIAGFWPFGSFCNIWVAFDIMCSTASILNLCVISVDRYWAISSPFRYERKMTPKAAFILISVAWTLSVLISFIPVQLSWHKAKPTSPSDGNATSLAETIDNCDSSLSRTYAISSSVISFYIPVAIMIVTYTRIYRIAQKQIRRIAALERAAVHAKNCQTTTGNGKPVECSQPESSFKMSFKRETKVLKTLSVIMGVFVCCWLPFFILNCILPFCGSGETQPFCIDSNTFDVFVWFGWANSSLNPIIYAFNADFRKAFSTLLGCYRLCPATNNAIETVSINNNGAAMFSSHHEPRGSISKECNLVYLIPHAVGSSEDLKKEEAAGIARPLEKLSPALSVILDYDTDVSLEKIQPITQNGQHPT
Summary of the method: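 Radioligand displacement binding on membranes/protein extracted from HEK293 expressing human D1, cell-free; read 1 h after dosing by filter-based scintillation counting. Primary screen in duplicate at 25 uM, actives followed up in concentration series; signal loss versus DMSO baseline.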

[3] = target: human Neurokinin, NK2 Receptor, TACR2 (gene 6865) (UniProt P21452); test: NVS_GPCR_hNK2: NovaScreen (NVS) G Protein-Coupled Receptor Assay for human Neurokinin, NK2 Receptor (AID 2283278);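 further: actives reduce bound radioligand signal relative to DMSO baseline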
Chain of human Neurokinin, NK2 Receptor, TACR2 (gene 6865) (P21452 whole entry, looked up): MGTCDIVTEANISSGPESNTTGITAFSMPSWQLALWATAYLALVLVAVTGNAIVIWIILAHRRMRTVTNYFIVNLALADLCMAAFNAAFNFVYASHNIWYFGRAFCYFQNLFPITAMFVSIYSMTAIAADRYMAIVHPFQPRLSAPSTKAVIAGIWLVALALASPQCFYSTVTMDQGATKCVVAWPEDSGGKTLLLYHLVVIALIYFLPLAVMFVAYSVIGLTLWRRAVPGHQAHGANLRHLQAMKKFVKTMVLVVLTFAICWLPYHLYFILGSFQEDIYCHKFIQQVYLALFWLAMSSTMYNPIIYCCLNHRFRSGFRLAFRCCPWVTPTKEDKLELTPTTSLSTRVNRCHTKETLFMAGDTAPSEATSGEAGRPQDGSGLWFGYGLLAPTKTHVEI
Summary of the method: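 Radioligand binding on membranes from CHO cells expressing receptor, filter-based scintillation read 4 h after dosing. Initial duplicate screen at 25 uM, actives in concentration series; loss of signal versus DMSO.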

[4] = target: human Adrenergic, Alpha 2c Receptor (Adra2C), ADRA2C (gene 152) (UniProt P18825); test: NVS_GPCR_hAdra2C: NovaScreen (NVS) G Protein-Coupled Receptor Assay for human Adrenergic, Alpha 2c Receptor (Adra2C) (AID 2283259)
Chain of human Adrenergic, Alpha 2c Receptor (Adra2C), ADRA2C (gene 152) (P18825 whole entry, looked up): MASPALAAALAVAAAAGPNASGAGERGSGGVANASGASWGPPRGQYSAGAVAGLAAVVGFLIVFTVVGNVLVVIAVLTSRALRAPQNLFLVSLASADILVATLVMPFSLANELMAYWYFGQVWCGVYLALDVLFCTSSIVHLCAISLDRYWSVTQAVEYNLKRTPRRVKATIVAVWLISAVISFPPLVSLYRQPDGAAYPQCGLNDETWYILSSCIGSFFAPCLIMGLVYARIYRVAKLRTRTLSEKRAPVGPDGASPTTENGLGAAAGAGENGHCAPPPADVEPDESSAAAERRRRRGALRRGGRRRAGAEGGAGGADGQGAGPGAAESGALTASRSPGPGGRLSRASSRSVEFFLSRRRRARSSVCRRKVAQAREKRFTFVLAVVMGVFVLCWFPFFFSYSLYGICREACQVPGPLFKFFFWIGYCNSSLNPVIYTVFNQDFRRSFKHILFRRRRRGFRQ
Summary of the method: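 Radioligand binding on Sf9-expressed receptor membranes, 1 h after chemical dosing, filter-based scintillation read-out. Loss of binding fitted positively versus DMSO; primary duplicate screen at 25 uM, actives retested in concentration series.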

[5] = target: Muscarinic acetylcholine receptor M1 (Homo sapiens) (UniProt P11229); test: NVS_GPCR_hM1: NovaScreen (NVS) G Protein-Coupled Receptor Assay for human Muscarinic, M1 Receptor (AID 2283270)
Chain of Muscarinic acetylcholine receptor M1 (Homo sapiens) (P11229 whole entry, looked up): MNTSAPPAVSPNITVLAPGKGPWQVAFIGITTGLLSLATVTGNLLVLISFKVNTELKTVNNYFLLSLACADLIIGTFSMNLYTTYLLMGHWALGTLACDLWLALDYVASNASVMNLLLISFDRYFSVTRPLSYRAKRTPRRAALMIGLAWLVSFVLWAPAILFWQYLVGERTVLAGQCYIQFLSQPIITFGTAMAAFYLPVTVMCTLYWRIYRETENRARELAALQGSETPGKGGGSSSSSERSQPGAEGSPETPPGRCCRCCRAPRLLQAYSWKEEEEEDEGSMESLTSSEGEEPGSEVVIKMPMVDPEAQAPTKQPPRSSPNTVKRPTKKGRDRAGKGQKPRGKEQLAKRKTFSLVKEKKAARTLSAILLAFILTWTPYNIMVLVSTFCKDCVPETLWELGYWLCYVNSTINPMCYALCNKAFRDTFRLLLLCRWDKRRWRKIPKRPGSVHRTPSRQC
Summary of the method: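 Cell-free radioligand displacement using membrane protein extracted from CHO cells, read by filter-based scintillation counting 1 h after dosing. Loss of bound signal fitted versus DMSO; primary screen single concentration 25 uM in duplicate, actives followed by concentration series.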

[6] = target: human Dopamine Receptor D2 (DRD2), DRD2 (gene 1813) (UniProt P14416); test: NVS_GPCR_hDRD2s: NovaScreen (NVS) G Protein-Coupled Receptor Assay for human Dopamine Receptor D2 (DRD2) (AID 2283266)
Summary of the method: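 Radioligand displacement used human DRD2 membranes extracted from CHO cells and was read by filter-based scintillation counting after 1.5 hours. Primary screening was in duplicate at 25 uM. Loss of signal versus DMSO was fitted, with concentration series in follow-up.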

[7] = target: human Histamine 1 Receptor (H1), HRH1 (gene 3269) (UniProt P35367); test: NVS_GPCR_hH1: NovaScreen (NVS) G Protein-Coupled Receptor Assay for human Histamine 1 Receptor (H1) (AID 2283268)
Summary of the method: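 Cell-free radioligand displacement at human H1 receptor, 1 h, filter scintillation counting; primary screen 25 uM in duplicate, hits in concentration series; loss of binding fitted vs DMSO.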

[8] = target: human Neuropeptide Receptor Y1 (NPY1), NPY1R (gene 4886) (UniProt P25929); test: NVS_GPCR_hNPY1: NovaScreen (NVS) G Protein-Coupled Receptor Assay for human Neuropeptide Receptor Y1 (NPY1) (AID 2283276)
Summary of the method: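 Cell-free radioligand binding using receptor extracted from SK-N-MC cells, 1 h incubation, filter-based scintillation counting. Primary screen single concentration 25 uM in duplicate; actives followed in concentration series. Loss of bound signal scored versus DMSO.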

[9] = target: human Neurotensin Receptor (NTS), NTSR1 (gene 4923) (UniProt P30989); test: NVS_GPCR_hNTS: NovaScreen (NVS) G Protein-Coupled Receptor Assay for human Neurotensin Receptor (NTS) (AID 2283279)
Chain of human Neurotensin Receptor (NTS), NTSR1 (gene 4923) (P30989 whole entry, looked up): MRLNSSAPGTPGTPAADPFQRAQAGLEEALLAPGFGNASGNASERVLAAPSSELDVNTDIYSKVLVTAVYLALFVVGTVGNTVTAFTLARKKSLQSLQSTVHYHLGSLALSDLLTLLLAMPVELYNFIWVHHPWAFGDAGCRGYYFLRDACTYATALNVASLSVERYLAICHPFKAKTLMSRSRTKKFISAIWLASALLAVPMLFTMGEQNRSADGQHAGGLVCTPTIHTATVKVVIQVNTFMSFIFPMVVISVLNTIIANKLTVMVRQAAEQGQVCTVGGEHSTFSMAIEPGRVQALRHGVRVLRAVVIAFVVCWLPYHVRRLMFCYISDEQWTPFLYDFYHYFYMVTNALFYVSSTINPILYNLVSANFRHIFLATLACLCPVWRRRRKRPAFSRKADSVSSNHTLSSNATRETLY
Summary of the method: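 Radioligand displacement on human NTSR1 protein from CHO cells, cell-free, 1 h, filter-based scintillation counting. Primary screen at 25 uM in duplicate; hits rerun in concentration-response up to 50 uM.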

[10] = target: human Leukotriene B4 Receptor 1 (LTB4-BLT1), LTB4R (gene 1241) (UniProt Q15722); test: NVS_GPCR_hLTB4_BLT1: NovaScreen (NVS) G Protein-Coupled Receptor Assay for human Leukotriene B4 Receptor 1 (LTB4-BLT1) (AID 2283271)
Chain of human Leukotriene B4 Receptor 1 (LTB4-BLT1), LTB4R (gene 1241) (Q15722 whole entry, looked up): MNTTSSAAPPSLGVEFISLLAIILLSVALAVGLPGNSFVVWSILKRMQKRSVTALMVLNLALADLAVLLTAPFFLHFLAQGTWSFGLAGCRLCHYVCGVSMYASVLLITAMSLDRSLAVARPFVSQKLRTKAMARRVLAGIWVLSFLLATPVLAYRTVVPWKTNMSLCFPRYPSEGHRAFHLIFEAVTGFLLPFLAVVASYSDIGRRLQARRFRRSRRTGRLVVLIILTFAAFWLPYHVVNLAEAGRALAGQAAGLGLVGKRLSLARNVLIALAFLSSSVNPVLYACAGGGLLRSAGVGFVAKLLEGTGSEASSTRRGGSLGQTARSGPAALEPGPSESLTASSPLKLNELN
Summary of the method: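 Radioligand displacement binding on receptor extracted from human neutrophils, cell-free, 1 h after dosing; filter-based scintillation counting. Primary screen in duplicate at 25 uM, actives retested in concentration-response up to 50 uM; loss of signal versus DMSO.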

[11] = target: Beta-2 adrenergic receptor (Homo sapiens) (UniProt P07550); test: NVS_GPCR_hAdrb2: NovaScreen (NVS) G Protein-Coupled Receptor Assay for human Adrenergic, Beta 2 Receptor (Adrb2) (AID 2283261)
Chain of Beta-2 adrenergic receptor (Homo sapiens) (P07550 whole entry, looked up): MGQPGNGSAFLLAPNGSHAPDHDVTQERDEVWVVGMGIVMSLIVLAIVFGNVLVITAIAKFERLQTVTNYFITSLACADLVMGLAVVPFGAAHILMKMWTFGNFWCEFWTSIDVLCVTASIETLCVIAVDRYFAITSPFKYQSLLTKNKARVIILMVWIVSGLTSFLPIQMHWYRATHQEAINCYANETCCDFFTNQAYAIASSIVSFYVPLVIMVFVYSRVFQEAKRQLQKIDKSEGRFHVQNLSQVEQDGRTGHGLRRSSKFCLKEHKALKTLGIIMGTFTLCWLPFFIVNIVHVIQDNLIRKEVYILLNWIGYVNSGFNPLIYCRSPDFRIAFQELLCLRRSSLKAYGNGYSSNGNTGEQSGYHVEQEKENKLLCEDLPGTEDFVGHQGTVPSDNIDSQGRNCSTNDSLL
Summary of the method: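 Filter-based radioligand binding using receptor prepared from CHO cells, 1 h incubation, scintillation counting. Primary screen in duplicate at 25 uM, actives retested in concentration series; loss of binding relative to DMSO.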

[12] = target: Muscarinic acetylcholine receptor M3 (Homo sapiens) (UniProt P20309); test: NVS_GPCR_hM3: NovaScreen (NVS) G Protein-Coupled Receptor Assay for human Muscarinic, M3 Receptor (AID 2283272)
Chain of Muscarinic acetylcholine receptor M3 (Homo sapiens) (P20309 whole entry, looked up): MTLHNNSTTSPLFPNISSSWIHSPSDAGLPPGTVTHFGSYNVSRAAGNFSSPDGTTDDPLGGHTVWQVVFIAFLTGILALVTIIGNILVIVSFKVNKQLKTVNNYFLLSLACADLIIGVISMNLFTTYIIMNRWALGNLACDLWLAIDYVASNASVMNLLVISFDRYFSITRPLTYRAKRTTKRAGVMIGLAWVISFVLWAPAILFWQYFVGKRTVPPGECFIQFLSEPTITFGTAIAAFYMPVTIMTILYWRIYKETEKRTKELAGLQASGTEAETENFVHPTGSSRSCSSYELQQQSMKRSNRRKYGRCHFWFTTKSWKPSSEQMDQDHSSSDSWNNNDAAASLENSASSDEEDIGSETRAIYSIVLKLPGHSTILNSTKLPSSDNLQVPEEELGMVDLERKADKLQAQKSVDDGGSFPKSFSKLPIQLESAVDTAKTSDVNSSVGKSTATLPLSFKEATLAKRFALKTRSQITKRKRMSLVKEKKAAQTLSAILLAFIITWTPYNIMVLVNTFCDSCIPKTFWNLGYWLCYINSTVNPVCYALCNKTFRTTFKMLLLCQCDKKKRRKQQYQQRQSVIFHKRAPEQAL
Summary of the method: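 Radioligand displacement binding on human M3 receptor in CHO-derived membranes, 1 h incubation, filter-based scintillation counting. Primary screen in duplicate at 25 uM; actives followed up in concentration series; loss of signal versus DMSO.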

[13] = target: Muscarinic acetylcholine receptor M2 (Homo sapiens) (UniProt P08172); test: NVS_GPCR_hM2: NovaScreen (NVS) G Protein-Coupled Receptor Assay for human Muscarinic, M2 Receptor (AID 2283273)
Chain of Muscarinic acetylcholine receptor M2 (Homo sapiens) (P08172 whole entry, looked up): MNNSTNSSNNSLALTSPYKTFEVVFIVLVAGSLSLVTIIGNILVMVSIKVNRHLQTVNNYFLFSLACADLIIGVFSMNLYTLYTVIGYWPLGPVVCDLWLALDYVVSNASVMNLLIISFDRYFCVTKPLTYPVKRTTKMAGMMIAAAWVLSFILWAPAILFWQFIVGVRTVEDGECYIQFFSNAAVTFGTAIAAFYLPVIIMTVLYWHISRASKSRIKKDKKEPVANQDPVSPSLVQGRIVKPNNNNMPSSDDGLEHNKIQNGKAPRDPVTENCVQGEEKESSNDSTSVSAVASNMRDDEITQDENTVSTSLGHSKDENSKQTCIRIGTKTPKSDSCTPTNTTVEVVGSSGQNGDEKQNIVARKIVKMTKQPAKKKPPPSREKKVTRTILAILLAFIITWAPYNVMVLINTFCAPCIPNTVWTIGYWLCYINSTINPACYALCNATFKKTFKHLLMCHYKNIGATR
Summary of the method: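 CHO membrane prep, radioligand + test compound, 1 h; filtration, scintillation count. Screen 25 uM duplicate → conc. series for actives. Readout: decrease in binding vs DMSO control.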

[14] = target: human Muscarinic, M4 Receptor, CHRM4 (gene 1132) (UniProt P08173); test: NVS_GPCR_hM4: NovaScreen (NVS) G Protein-Coupled Receptor Assay for human Muscarinic, M4 Receptor (AID 2283274)
Chain of human Muscarinic, M4 Receptor, CHRM4 (gene 1132) (P08173 whole entry, looked up): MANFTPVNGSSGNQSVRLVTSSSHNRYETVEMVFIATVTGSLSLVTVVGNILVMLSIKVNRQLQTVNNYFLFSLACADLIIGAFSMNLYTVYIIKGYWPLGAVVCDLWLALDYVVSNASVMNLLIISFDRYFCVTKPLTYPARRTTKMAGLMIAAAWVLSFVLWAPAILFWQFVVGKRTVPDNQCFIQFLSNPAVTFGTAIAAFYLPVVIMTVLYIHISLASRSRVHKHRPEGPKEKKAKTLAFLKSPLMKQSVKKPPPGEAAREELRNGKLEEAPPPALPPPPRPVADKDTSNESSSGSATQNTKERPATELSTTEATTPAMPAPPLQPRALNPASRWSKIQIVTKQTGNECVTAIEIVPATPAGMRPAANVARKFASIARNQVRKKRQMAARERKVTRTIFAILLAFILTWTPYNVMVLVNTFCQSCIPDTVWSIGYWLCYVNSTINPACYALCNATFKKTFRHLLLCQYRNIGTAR
Summary of the method: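 Cell-free radioligand displacement using CHO-derived human M4 receptor protein, 1 h after dosing; bound radioactivity by filtration and scintillation counting. Primary screen single 25 uM duplicate, actives followed in concentration series.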

[15] = target: Type-1 angiotensin II receptor (Homo sapiens) (UniProt P30556); test: NVS_GPCR_hAT1: NovaScreen (NVS) G Protein-Coupled Receptor Assay for human Angiotensin II receptor type 1 (AT1) (AID 2283263)
Summary of the method: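 Membranes from KAN-TS cells; radioligand competitive displacement, 3 h, filtration and scintillation counting. Single-point duplicate screen at 25 uM, then concentration-response up to 50 uM for hits; loss of signal fitted versus DMSO.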

**Q.** `CC(C)CCCCCCc1ccc(O)cc1` was tested. Which AC50 [1] did it give?
**A.** 38 µM (active)

**Q.** And the AC50 [2]?
**A.** 25 µM (active)

**Q.** With `CC(C)(C)[C@@H](O)[C@@H](Cc1ccc(Cl)cc1)n1cncn1` as the molecule, how does the outcome [3] read?
**A.** inactive

**Q.** With `CCOC(=O)[C@H](C)Oc1ccc(Oc2nc3ccc(Cl)cc3o2)cc1` as the molecule, how does the outcome [4] read?
**A.** inactive

**Q.** What about the outcome [5] of the same molecule?
**A.** inactive

**Q.** With `S=C([S-])NCCNC(=S)[S-].[Mn+2]` as the molecule, how does the outcome [6] read?
**A.** inactive

**Q.** And the outcome [7]?
**A.** inactive

**Q.** And the AC50 [8]?
**A.** 13.3 µM (active)

**Q.** What about the outcome [9] of the same molecule?
**A.** inactive

**Q.** How did the outcome [9] turn out when `CCCN(CCC)c1c([N+](=O)[O-])cc(C(F)(F)F)c(N)c1[N+](=O)[O-]` was run?
**A.** inactive

**Q.** `O=C(O)C1(C(=O)Nc2ccc(Cl)cc2Cl)CC1` was tested. Which outcome [10] did it give?
**A.** inactive

**Q.** Which outcome [3] does the source give for `CC(=O)S[C@@H]1CC2=CC(=O)CC[C@]2(C)[C@H]2CC[C@@]3(C)[C@@H](CC[C@@]34CCC(=O)O4)[C@H]12` here?
**A.** inactive

**Q.** With `Oc1ccc(C(c2ccc(O)cc2)C(Cl)(Cl)Cl)cc1` as the molecule, how does the outcome [1] read?
**A.** inactive

**Q.** What about the AC50 [4] of the same molecule?
**A.** 6.88 µM (active)

**Q.** And the outcome [11]?
**A.** inactive

**Q.** What about the AC50 [6] of the same molecule?
**A.** 25 µM (active)

**Q.** What about the AC50 [2] of the same molecule?
**A.** 6.83 µM (active)

**Q.** And the AC50 [5]?
**A.** 6.79 µM (active)

**Q.** And the outcome [10]?
**A.** inactive

**Q.** And the outcome [12]?
**A.** inactive

**Q.** And the AC50 [13]?
**A.** 4.96 µM (active)

**Q.** What about the AC50 [14] of the same molecule?
**A.** 6.62 µM (active)

**Q.** What about the outcome [3] of the same molecule?
**A.** inactive

**Q.** With `CCCCCCC(C)OC(=O)COc1nc(F)c(Cl)c(N)c1Cl` (stereo not given) as the molecule, how does the outcome [15] read?
**A.** inactive

**Q.** And the AC50 [2]?
**A.** 25 µM (active)

**Q.** For `CCCCC(CC)CN1C(=O)C2C3C=CC(C3)C2C1=O` (stereo not given), which outcome [11] is on record?
**A.** inactive

**Q.** And the AC50 [12]?
**A.** 8.81 µM (active)

**Q.** What about the outcome [13] of the same molecule?
**A.** inactive

**Q.** For `C[C@]12CC[C@@H]3c4ccc(O)cc4C[C@@H](CCCCCCCCCS(=O)CCCC(F)(F)C(F)(F)F)[C@H]3[C@@H]1CC[C@@H]2O` (stereo not given in full), which outcome [12] is on record?
**A.** inactive

**Q.** How did the outcome [11] turn out when `C=CCOC(Cn1ccnc1)c1ccc(Cl)cc1Cl` (stereo not given) was run?
**A.** inactive

**Q.** And the AC50 [5]?
**A.** 5.47 µM (active)

**Q.** What about the outcome [10] of the same molecule?
**A.** inactive

**Q.** What about the AC50 [12] of the same molecule?
**A.** 5.02 µM (active)

**Q.** And the AC50 [13]?
**A.** 2.67 µM (active)

**Q.** And the AC50 [14]?
**A.** 5.37 µM (active)
